From PubChem
In the library only some 4.5% were active in any assay of this set; here they are far more common.
hcDAF12 agonist: H. contortus DAF-12 nuclear receptor activators, primary screen, cell-based, luminescence, HEK293, lit1-tk-luc reporter; HEK293 hcDAF-12 lit1-tk-luc reporter; 0% DMSO, 100% Δ7-dafachronic acid; actives 1.4% (n = 370,000); activation, % at 6.8 µM;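 active = activation above the mean of all tested compounds plus 3 SD, cut at about 5.5% in these data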
hgDAF12 agonist: H. glycines DAF-12 receptor agonists, primary screen, cell-based, luminescence, HEK293, GAL4 fusion, UAS-luciferase | Nuclear hormone receptor DAF-12 (Heterodera glycines), GAL4 fusion | HEK293 GAL4-hgDAF12 UAS-luciferase reporter, agonist luminescence; normalized to butyrate control | activation, % at 6.8 µM | actives 1.8% (n = 370,000) | AID 687014, 2013;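 active = activation above a cutoff set at the mean of all screened compounds plus 3 SD, cut at about 10% in these data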
DAX1 inh-1: DAX1 (NR0B1) inhibitors, primary screen, cell-based, HEK293, Gal4-DAX1, luciferase luminescence. HEK293 Gal4-DAX1 luciferase reporter. actives 0.99% (n = 340,000). inhibition, % at 6.75 µM. AID 504766, 2011. Nuclear receptor subfamily 0 group B member 1 (Homo sapiens), P51843;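 active = inhibition above the mean over all tested compounds plus 3 SD, cut at about 4.2% in these data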;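 also: inhibition shows as a rise in luminescence from relieved DAX1 repression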
Target sequence (P51843 207-470 limits assumed): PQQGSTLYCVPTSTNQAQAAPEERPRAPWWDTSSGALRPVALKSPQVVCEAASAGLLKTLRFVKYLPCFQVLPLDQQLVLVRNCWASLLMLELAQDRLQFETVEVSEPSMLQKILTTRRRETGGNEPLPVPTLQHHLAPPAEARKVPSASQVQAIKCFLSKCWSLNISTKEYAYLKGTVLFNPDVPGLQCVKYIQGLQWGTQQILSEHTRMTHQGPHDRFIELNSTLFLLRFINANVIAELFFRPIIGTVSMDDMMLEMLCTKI
DAX1 inh-2: DAX1 (NR0B1) inhibitors on StAR promoter, primary screen, cell-based, luminescence, SF-1 (NR5A1), full-length DAX-1 | AID 652010, 2013 | HEK293T StAR-luciferase reporter, SF-1/DAX-1 repression relief | inhibition, % at 6.8 µM | actives 1.1% (n = 370,000);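 active = inhibition above the mean over all tested compounds plus 3 SD, cut at about 3.6% in these data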;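 also: higher inhibition means more luminescence from relief of DAX-1 repression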
FXN GAA850 act: FXN promoter activators, primary screen, cell-based, luciferase luminescence, HEK293 lucGAA850; actives 0.56% (n = 360,000); HEK293 lucGAA850 FXN promoter luciferase reporter, 24 h; percent of 10 µM SAHA response; activation, % at 6 µM; AID 540364, 2011;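 active = activation above the average of all compounds screened plus 3 SD, cutoff fixed separately per campaign, cut at about 7.5% in these data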
ssDAF-12 act: S. stercoralis DAF-12 nuclear receptor activators, primary screen, cell-based, luminescence, HEK293, GRIP1 co-expression, lit1-tk-luc. actives 1% (n = 370,000). activation, % at 6.8 µM. HEK293 ssDAF-12/GRIP1 lit1-tk-luc reporter; % of 3 µM dafachronic acid response. Nuclear hormone receptor DAF-12 (Strongyloides stercoralis);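 active = activation above the mean over all tested compounds plus 3 SD, cut at about 0.9% in these data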
Of the large screens only hits and unclear results are named; the others gave an inactive call.

COc1ccc(-n2nnc3c(SCC(=O)N4CCCc5ccccc54)ncnc32)cc1	DAX1 inh-1 6.3
CCCCCCCCN1C(=O)[C@@H](CC(=O)NCCCN2CCCC2=O)C[C@@]2(C(=O)OC)C1=C[C@H](C(C)(C)C)O[C@@H]2C	none (no result: DAX1 inh-1, FXN GAA850 act)
CCCCOCCCNC(=O)C[C@@H]1C[C@@]2(C(=O)OC)CC(C)(C)CC=C2N(CCc2ccc(OC)c(OC)c2)C1=O	none (no result: DAX1 inh-1, FXN GAA850 act)
COc1ccc(-n2c(Cc3cccs3)nnc2SCC(=O)Nc2cccc3ccccc23)cc1	none (no result: DAX1 inh-1, FXN GAA850 act)
O=C(COC(=O)c1ccco1)c1ccc2ccccc2c1	none
NNC(=O)Cn1nnc(-c2ccc(C(F)(F)F)cc2)n1	ssDAF-12 act 0.9 (no result: DAX1 inh-1)
O=C(O)c1ccc(NS(=O)(=O)c2ccc(Cl)c(C(=O)Nc3ccccc3)c2)cc1	none
CC(=O)Nc1ccc(C(=O)N/N=C/c2ccccc2OCc2ccccc2)cc1	DAX1 inh-1 4.3
COCCn1c(SCC(=O)Nc2ccc(F)cc2)nc2c([nH]c3ccccc32)c1=O	none
CN(C)[C@H]1CCN(c2cccc3c2S(=O)(=O)N2CC[C@@H](C2)O3)C1	none (no result: DAX1 inh-1, FXN GAA850 act)
O=C(c1ccccc1Cl)c1c(O)c2ccccc2oc1=O	DAX1 inh-1 5.6
CC(C)c1ccc(-c2nnc(N)s2)cc1	hcDAF12 agonist 6.0, hgDAF12 agonist 11.3
O=C(CC(=O)c1ccccc1)Nc1cccnc1	none
CCCN1C2CCCC1CC(NC(=O)c1ccccc1OCC)C2 (stereo not drawn)	ssDAF-12 act 0.9
Cc1ccc(C)n1NC(=O)c1ccccc1[N+](=O)[O-]	none
Cc1ccnc(NC(=O)c2ccc3c(c2)C(=O)N(CC(C)C)C3=O)c1	DAX1 inh-2 3.7
COc1ccc(CN2C(C(=O)NCC(C)C)CSCCS2(=O)=O)cc1 (stereo not drawn)	none (no result: DAX1 inh-1, FXN GAA850 act)
O=C1c2ccccc2C(=O)C12OC2c1ccc(Cl)cc1Cl (stereo not drawn)	ssDAF-12 act 1.5
CCCCOc1ccc(C(=O)N2CCNC(=O)C2CC(=O)OC(C)C)cc1 (stereo not drawn)	ssDAF-12 act 1.9
CC(=O)OCCCN1CCC2(CCCCC2)C1=O	none (no result: DAX1 inh-1, FXN GAA850 act)
O=C(O)c1ccc(Oc2nc3ccccc3s2)cc1	ssDAF-12 act 1.2
COc1cc2c(cc1NC(=O)C(C)OC(=O)/C=C/c1ccc(OC(F)F)cc1)oc1ccccc12 (stereo not drawn)	hcDAF12 agonist 8.2
Cc1ccc(Nc2nc(N)nc(CSc3nccn3C)n2)cc1	hgDAF12 agonist 11, ssDAF-12 act 0.9
COc1ccc(C(=O)c2sc(Nc3ccccc3)nc2N)cc1	none
CCCc1ccc(-c2cc(NC(=O)Cc3c[nH]c4ccccc34)ccc2Nc2cccnc2)cc1	none (no result: DAX1 inh-1, FXN GAA850 act)
CN(C(=O)CNC(=O)c1ccccc1OCC(=O)Nc1ccc(I)cc1)c1ccccc1	none (no result: DAX1 inh-1, FXN GAA850 act)
CCCCN(CC)CCCNC(=O)c1cc2c(=O)n(CC)c3ccccc3c2s1	DAX1 inh-1 4.7
COc1ccc(C2C(C(=O)N3CCOCC3)CC(=O)N2c2ccc(OC)cc2)cc1 (stereo not drawn)	none (no result: DAX1 inh-1, FXN GAA850 act)
Cc1cccc(-c2noc(-c3ccno3)n2)c1	DAX1 inh-1 4.9
CC(=O)Nc1ccc(S(=O)(=O)NCc2ccccn2)cc1	DAX1 inh-1 4.3
O=C(COC(=O)c1cccc(-n2cnnn2)c1)Nc1c(Cl)cccc1C(F)(F)F	DAX1 inh-2 3.9
COc1ccc(NS(=O)(=O)c2cccc(C(=O)NCC(c3ccc(OC)cc3)N3CCCC3)c2)cc1 (stereo not drawn)	DAX1 inh-2 4.2
Cc1ccccc1/C=C1\CCCc2ccccc2C1=O	DAX1 inh-1 6.0
CC(NC(=O)NC(N)=O)(C(F)(F)F)C(F)(F)F	DAX1 inh-1 5.5
O=C(Nc1sc2c(c1-c1nc3ccccc3s1)CCNC2)C(F)F	none (no result: DAX1 inh-1, DAX1 inh-2, FXN GAA850 act)
Cn1c(=O)c2cc(S(=O)(=O)N3CCN(c4ccc(F)cc4)CC3)ccc2n(C)c1=O	none (no result: DAX1 inh-1, FXN GAA850 act)
Cc1c(N=Cc2ccc(O)c(Br)c2)cccc1[N+](=O)[O-]	hcDAF12 agonist 6.1, ssDAF-12 act 1.1
COc1ccc(Cn2c(=N)c(C(=O)NCC3CCCO3)cc3c(=O)n4ccccc4nc32)cc1 (stereo not drawn)	hcDAF12 agonist 5.7
CC(C)CN1CCC(=O)N(CCOc2ccccc2)CC1	DAX1 inh-1 4.3
CCOC(=O)CNC(=O)CSc1nnc(-c2ccccc2)n1CC	none (no result: DAX1 inh-1, FXN GAA850 act)
O=[N+]([O-])c1cccc(/C=N/N2CCN(Cc3ccccc3)CC2)c1	none
CCn1c(SCC(=O)N2CC(C)OC(C)C2)nc2c([nH]c3ccccc32)c1=O (stereo not drawn)	hcDAF12 agonist 6.5
Clc1ccc2nc3ccccc3cc2c1	none
Cc1ccc(/C=C/C(=O)Nc2ccc(N(C)C)cc2)o1	ssDAF-12 act 1.6
CCCC(C)C(=O)NC1CCCCN(Cc2ccc(C)cc2)C1=O (stereo not drawn)	none (no result: DAX1 inh-1, FXN GAA850 act)
S=C(Nc1ccc(-c2nc3ccccc3[nH]2)cc1)Nc1cccnc1	hgDAF12 agonist 11
CCOC(=O)N1CCC(NC(=O)CSCc2cnn(-c3ccccc3)c2-n2cccc2)CC1	FXN GAA850 act 8.3
Cc1cccnc1NC(=S)NC(=O)/C=C/c1ccccc1	hgDAF12 agonist 12.3
S=c1[nH]nc(-c2ccco2)n1-c1ccccc1Cl	DAX1 inh-2 4.3
COc1ccc(-c2csc(NC(=O)CN3C(=O)C4CCCCC4C3=O)n2)c(OC)c1 (stereo not drawn)	none
Nc1c(Br)cc2c([nH]c(=O)c3ccccc32)c1Br	hcDAF12 agonist 6.3, ssDAF-12 act 2.4
COc1cc(-c2nnc(SCC(=O)NN=Cc3c[nH]c4ccccc34)n2-c2ccccc2)cc(OC)c1OC	none (no result: DAX1 inh-1, FXN GAA850 act)
CCCCN(CC)C(=O)c1oc2ccc(S(=O)(=O)N3CCCC3)cc2c1C	none
O=C(NCc1cccs1)C1CCN(S(=O)(=O)c2cccc3cccnc23)CC1	DAX1 inh-1 4.3
O=C(Nc1cccnc1Cl)c1cc(-c2ccc(F)cc2)on1	DAX1 inh-1 5.0
CCC(C)NS(=O)(=O)c1ccc(NC(=O)c2cccs2)cc1 (stereo not drawn)	none
CN(C)S(=O)(=O)c1ccc(/C(O)=C2/C(=O)C(=O)N(CCCN3CCOCC3)C2c2ccncc2)cc1 (stereo not drawn)	DAX1 inh-1 5.1
C[C@@H]1CCN(C2CC2)S(=O)(=O)c2c(cccc2N2CC[C@H](N(C)C)C2)O1	none (no result: DAX1 inh-1, FXN GAA850 act)
Cc1ccc(OCC(=O)N/N=C\c2ccc(O)c([N+](=O)[O-])c2)c([N+](=O)[O-])c1	none
